Measurements as given in PubChem BioAssay AID1851 (National Center for Advancing Translational Sciences (NCATS), 2009).
Values joined by “and” are separate entries in the source; they are usually repeats but may differ in a detail not shown here. Equal entries are not always repeated. The whole screen tested about 16,000 compounds, of which about 2,600 (16%) were called active. Not shown: some 20% with an inconclusive outcome. The list comes from a sample in which actives are over-represented; it also holds similar structures and randomly drawn compounds. Values without a mark were called inactive. Calls follow the shape of the dose curve; as a rule, active = well fitted curve in the direction sought with a large enough effect; inconclusive = small, poorly fitted or top-dose-only effect, or effect the other way; inactive = no such curve, though single readings can be large or run the other way.

Target: Cytochrome P450 2D6 (Homo sapiens) (UniProt P10635)
Experiment: Cytochrome panel assay with activity outcomes
Conditions: recombinant CYP, pro-luciferin dealkylation, luminescence, p450-cyp2d6; series mostly up to 57.1 µM; activity, negative = inhibition: at the top concentration
% is scaled to controls: 0 for no effect and ±100 for the full control effect.

Chain of Cytochrome P450 2D6 (Homo sapiens) (P10635 whole entry, looked up): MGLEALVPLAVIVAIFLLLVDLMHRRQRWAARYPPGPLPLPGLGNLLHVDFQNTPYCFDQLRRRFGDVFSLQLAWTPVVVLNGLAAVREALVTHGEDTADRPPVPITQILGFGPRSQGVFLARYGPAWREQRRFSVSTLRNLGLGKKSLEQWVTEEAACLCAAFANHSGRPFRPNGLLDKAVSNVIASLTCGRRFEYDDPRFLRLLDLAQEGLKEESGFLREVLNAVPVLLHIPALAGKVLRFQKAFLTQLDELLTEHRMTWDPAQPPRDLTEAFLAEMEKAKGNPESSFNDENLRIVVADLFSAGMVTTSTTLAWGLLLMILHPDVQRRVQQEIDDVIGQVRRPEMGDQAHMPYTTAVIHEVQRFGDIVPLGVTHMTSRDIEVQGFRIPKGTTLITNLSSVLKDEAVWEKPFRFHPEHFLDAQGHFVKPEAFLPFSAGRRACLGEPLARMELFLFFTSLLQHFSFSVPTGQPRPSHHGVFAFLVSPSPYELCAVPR

Row | Compound | activity, negative = inhibition | AC50
1 | c1ccc(N2CCCC3(CCNCC3)C2)cc1 |  | 7.94 µM (active)
2 | CN1CC[C@@]23c4ccccc4N[C@H]1[C@]21CCN(C)[C@@H]3Nc2ccccc21 | -7.44% [at 25.6 µM] | 
3 | O=C(O)C(C(=O)O)P(=S)(S)c1ccccc1 (configuration not stated) | 8.23% [at 11.4 µM] | 
4 | C[C@@H]1O[C@@H](O[C@H]2C[C@@H](O)[C@]3(CO)[C@@H]4[C@@H](O)C[C@]5(C)[C@H](C6=CC(=O)OC6)CC[C@@]5(O)[C@H]4CC[C@@]3(O)C2)[C@H](O)[C@H](O)[C@@H]1O | -5.79% | 
5 | CCN(CC)c1ncnc2c1ncn2[C@@H]1O[C@@H](COP(=O)(O)OP(=O)(O)C(Br)(Br)P(=O)(O)O)[C@H](O)[C@@H]1O | -10.4% | 
6 | Cc1ccc(N2C(=O)/C(=C/c3ccc(CN(CCC#N)S(C)(=O)=O)o3)C(=O)NC2=S)cc1C | 4.47% | 
7 | Cn1cccc1CNCCc1ccccc1 |  | 2.51 µM (active)
8 | CCc1ccc(CCN2CCCCC2)nc1 |  | 1.58 µM (active)
9 | COC(=O)[C@H]1C(=O)c2ccccc2O[C@@](C(=O)OC)(c2ccccc2)[C@@H]1c1ccccc1 | 11.5% [at 11.4 µM] | 
10 | CCCc1cc2c(n1CCO)C(C)C1CN(C(=O)c3ccccc3)C(C)(C(=O)OC)C21 (configuration not stated) | -9.47% | 
11 | CCCCN1C(=O)/C(=C\c2ccco2)C(=O)N(CCc2ccccc2)C1=O | 8.02% | 
12 | O=C1c2cc([N+](=O)[O-])ccc2-c2ccc3c4ccc5c6c(ccc(c7ccc1c2c73)c64)C(=O)c1cc([N+](=O)[O-])ccc1-5 | -6.4% [at 11.4 µM] | 
13 | CC(C)[C@@]1(NC(=O)[C@@H]2C[C@H]3c4cccc5[nH]cc(c45)C[C@@H]3N(C)C2)O[C@]2(O)[C@H]3CCCN3C(=O)CN2C1=O | -18.7% [at 25.6 µM] | 
14 | C/C(O)=C(/C#N)C(=O)Nc1cc(Br)ccc1Br | 2.34% | 
15 | O=C(Nc1cccc(F)c1)N1CC2(CCN(C(=O)Oc3ccccc3)CC2)C1 |  | inactive
16 | O=C(C[C@H](c1ccccc1)c1c(O)c2ccccc2oc1=O)c1ccccc1 | 12.6% [at 11.4 µM] | 
17 | O[Si@](CCCN1CCCCC1)(c1ccc(F)cc1)C1CCCCC1 |  | 0.501 µM (active)
18 | CNC(C)Cc1ccccc1Sc1ccc(O)cc1 (configuration not stated) |  | 3.16 µM (active)
19 | C=CCN1C[C@@H](C)N([C@H](c2ccc(C(=O)N(CC)CC)cc2)c2cccc(OC)c2)C[C@H]1C |  | 31.6 µM (active)
20 | CC(C)[C@]1(O)[C@@H](OC(=O)c2ccc[nH]2)[C@]2(O)[C@@]3(C)C[C@@]4(O)O[C@@]5([C@H](O)[C@@H](C)CC[C@]35O)[C@]2(O)[C@]41C | 9.77% [at 11.4 µM] | 
21 | CC[C@@]1(O)C(=O)OCc2c1cc1n(c2=O)Cc2cc3c(NC(=O)CN)cccc3nc2-1 | 3.66% [at 11.4 µM] | 
22 | O=C(O)/C=C(\CC(=O)O)C(=O)O | -1.58% [at 11.4 µM] | 
23 | NO | 1.31% | 
24 | C[C@@H](N)Cn1ccc2cc(F)c(Cl)cc21 | -5.27% | 

Row | Compound | activity, negative = inhibition | AC50
25 | CC(C)Oc1cc(-n2c(=S)[nH]c3ccccc3c2=O)c(Cl)cc1Cl | -18.2% | 
26 | C[C@]12CC[C@H]3c4ccc(O)cc4CC[C@@H]3[C@H]1CC[C@@H]2OC(=O)CCc1ccccc1 | -5.32% [at 11.4 µM] | 
27 | c1ccc2c(c1)[I+]c1ccccc1-2 |  | 3.98 µM (active) and 794 nM (active)
28 | COCOc1ccc(Br)cc1C(=O)/C=C\c1ccc2c(c1)OCO2 |  | 3.16 µM (active)
29 | O=C1NCN(c2ccccc2)C12CCN(C[C@H]1COc3ccccc3O1)CC2 |  | 0.0631 µM (active)
30 | CCOP(=O)(OCC)C(NC(C)=O)C(Cl)(Cl)Cl (configuration not stated) | 2.71% | 
31 | Cc1ccc(S(=O)(=O)NCC2CCC(C(=O)N3CCC4(CC3)OCCO4)CC2)cc1 (configuration not stated) | 5.05% | 
32 | C[C@@]12CC[C@@H]3[C@H](CCC4=CC(=O)CC[C@]43C)[C@@H]1CC[C@@H]2C(=O)COS(=O)(=O)c1ccc(Br)cc1 | 3.29% [at 11.4 µM] | 
33 | O=C(c1ccccc1F)c1cn(Cc2ccccc2)c2ccccc12 | -20.1% | 
34 | CC1CN=C(Nc2cccc3ccccc23)S1 (configuration not stated) |  | 11.2 µM (active)
35 | CC(=O)O[C@H]1CC[C@@]2(C)[C@@H](CC[C@H]3[C@H]2CC(=O)[C@@]2(C)[C@@H]3C[C@H]3CC(C)=CC(=O)[C@H]32)C1 | 2.72% [at 11.4 µM] | 
36 | c1ccc(N2CC3(CCNCC3)C2)cc1 |  | inactive
37 | Cc1nc2ccccc2cc1C[N+]12CN3CN(CN(C3)C1)C2 | -2.3% [at 11.4 µM] | 
38 | NC(=O)c1ccc(C(=O)Nc2ccc([As](=O)(O)O)cc2)cc1 | -0.507% [at 11.4 µM] | 
39 | CN(C)CCCc1c[nH]c2ccccc12 | -8.71% [at 11.4 µM] | 
40 | CCN1C[C@]2(C)CC[C@H](O)[C@@]34[C@@H]5CC6[C@@H](OC)C[C@@](O)([C@@H]5[C@@H]6O)[C@H](C[C@@H]23)[C@H]14 | 3.42% [at 25.6 µM] | 
41 | C(#CCN1CCCC1)CN1CCCC1 | 9.47% [at 25.6 µM] | 
42 | C[C@]12CC[C@@H]3C(=CCc4cc(O)ccc43)[C@@H]1CCC2=O | -5.94% [at 25.6 µM] | 
43 | Clc1cccc(N2CCNCC2)c1 |  | 25.1 µM (active) and 3.98 µM (active)
44 | CC[C@H](C)[C@@H]1O[C@]2(CC[C@@H]1C)C[C@H]1C[C@H](CC=C(C)[C@@H](O[C@@H]3C[C@H](OC)[C@H](O[C@@H]4C[C@H](OC)[C@H](O)[C@H](C)O4)[C@H](C)O3)[C@@H](C)C=CC=C3CO[C@@H]4[C@@H](O)C(C)=C[C@@H](C(=O)O1)[C@]34O)O2 | -16.5% [at 25.6 µM] | 
45 | NC(=O)COc1c(F)cc(SCCNS(=O)(=O)c2ccccc2)cc1F | 1.88% | 
46 | C=CCN1C[C@H](C)N([C@H](c2ccc(C(=O)N(CC)CC)cc2)c2cccc(OC)c2)C[C@H]1C |  | 1.58 µM (active)
47 | Cc1ccc(S(=O)ON2CCC(C(=O)O)(c3ccccc3)CC2)cc1 (configuration not stated) | 20.9% [at 11.4 µM] | 
